# Bioassay records from PubChem BioAssay.
# An excerpt weighted towards active compounds, which were near 2.3% of everything screened.
# CHO-K1 Ca ag – M1 agonist counterscreen hit in parental CHO-K1 cells | Fluo-8 calcium fluorescence; scaled to maximal ATP response, vehicle zero | activation, % at 3 µM | actives 0.48% (n = 360,000) | AID 602248; in the data active = activation above about 15%;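 also: untransfected CHO-K1 host cells lacking M1 receptor as counterscreen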
# CHRM1 agonist – activates human CHRM1 receptor. actives 0.33% (n = 360,000). activation, % at 3 µM. CHO-K1 hM1, Fluo-8 calcium fluorescence, agonist mode; 0% DMSO, 100% acetylcholine EC100. P11229;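 active = activation above the run's mean compound activation plus 3 SD, cut at about 16% in these data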;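 also: peak over basal fluorescence ratio within a 140 s kinetic read after compound addition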
# Target sequence (P11229 whole entry, looked up): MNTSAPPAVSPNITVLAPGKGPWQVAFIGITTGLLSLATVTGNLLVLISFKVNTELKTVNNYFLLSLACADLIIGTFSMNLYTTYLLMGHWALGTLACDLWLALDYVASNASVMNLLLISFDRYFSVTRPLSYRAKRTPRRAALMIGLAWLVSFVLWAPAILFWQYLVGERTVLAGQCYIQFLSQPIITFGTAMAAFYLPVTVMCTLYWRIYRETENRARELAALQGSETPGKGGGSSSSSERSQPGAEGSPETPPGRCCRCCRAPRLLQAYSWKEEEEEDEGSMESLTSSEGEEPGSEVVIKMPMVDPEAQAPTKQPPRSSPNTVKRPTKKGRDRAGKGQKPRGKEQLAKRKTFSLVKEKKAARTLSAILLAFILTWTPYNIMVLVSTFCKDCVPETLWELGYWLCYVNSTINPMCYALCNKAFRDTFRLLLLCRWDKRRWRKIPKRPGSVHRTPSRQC
# CHO-K1 Ca antag – counter-screen for M1 antagonists: effect in parental CHO-K1 cells; ATP-induced calcium, Fluo-8 fluorescence; inhibition, % at 3 µM; actives 0.6% (n = 360,000); AID 602250;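 active = inhibition above a per-plate cutoff, the plate's mean sample inhibition plus 3 SD, cut at about 24% in these data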;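 also: 0% = DMSO plus EC80 ATP and 100% = DMSO alone without ATP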
# CHO-K1 Ca PAM – M1 PAM counterscreen hit in parental CHO-K1 cells. ATP EC20, Fluo-8 calcium fluorescence; 0% at ATP EC20, 100% at ATP max. activation, % at 3 µM. actives 0.02% (n = 360,000);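 active = activation above the run cutoff, the mean activation of all test compounds plus 3 SD, cut at about 40% in these data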;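 also: peak over basal fluorescence ratio in a 140 s read after ATP addition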
# CHRM1 antagonist – blocks human M1 muscarinic receptor. P11229. CHO-K1 hM1, Fluo-8 calcium fluorescence, ACh EC80 antagonist. inhibition, % at 3 µM. actives 1.3% (n = 360,000). AID 588852;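 active = percent inhibition above its own plate's cutoff, namely the mean of that plate's compound wells plus 3 SD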;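 also: peak over basal fluorescence ratio during 140 s after agonist addition; 0% = ACh EC80 plus DMSO and 100% = DMSO alone without agonist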
# M1 PAM – potentiates human M1 receptor response to acetylcholine; CHO-K1 hM1, Fluo-8 calcium fluorescence, ACh EC20; 0% = ACh EC20, 100% = maximal ACh; P11229; activation, % at 3 µM; actives 0.088% (n = 360,000); in the data active = activation above about 19%, passing the limit was not always enough
# Active calls of the source: *.
SMILES,CHO-K1 Ca ag,CHRM1 agonist,CHO-K1 Ca antag,CHO-K1 Ca PAM,CHRM1 antagonist,M1 PAM
O=C(C1CCN(Cc2ccc(Cl)cc2)CC1)N1CCN(C(c2ccccc2)c2ccccc2)CC1,0.8,-7.2,-2.2,-4.4,99.3*,-26.6
CCn1c(SCC(=O)NCc2ccc(F)cc2)nc2c(c1=O)SC(C)C2 (centres undefined),0.2,0.3,14.1,-4.4,7.1,3.6
O=C(CNC(=O)c1ccc(Cl)cc1Cl)OCc1cn2cc(Br)ccc2n1,-0.5,-6.8,-8.6,12.2,0.9,-3.1
O=C(Nc1ccc(N2CCN(C(=O)c3ccccc3)CC2)c(Cl)c1)c1ccco1,4.6,1.1,-4.9,14.4,6.7,-4.8
Cc1ccc(CNC(=O)CO/N=C/c2ccc(C(C)(C)C)cc2)cc1,0.5,5.4,-13.0,38.6,-4.0,15.0
CN(C)c1ccc(-c2cccc3nccn23)cc1,0.8,-8.1,-8.9,15.9,-8.7,1.4
Cc1ccc(NC(=O)c2cc(S(=O)(=O)N3CCCCC3)ccc2N2CCOCC2)cc1S(=O)(=O)N(C)C,0.2,-6.5,-7.4,-16.1,16.5,-7.7
O=c1[nH]cnc2c1C1(CCCC1)Cc1ccccc1-2,2.1,-0.2,43.6*,5.4,-14.5,-2.5
COc1ccc(S(=O)(=O)c2cnc3ccc(OC)cc3c2N2CCC3(CC2)OCCO3)cc1,6.2,-1.0,0.8,17.1,28.3*,-18.9
Nc1ccc(S(=O)(=O)c2ccc(N)cc2)cc1,2.0,-1.7,26.2*,-9.4,-34.7,5.4
CC(C)c1cc(N2CCC(=O)NC2=O)cc(C(=O)O)c1O,17.9*,-6.1,14.5,4.1,-1.8,3.5
COc1ccc(NS(=O)(=O)c2ccc(NC(=S)NC(=O)C(C)C)cc2)cc1,7.9,19.5*,-1.3,14.0,2.0,4.3
COc1ccc(O)c(CN2CCN(C/C=C/c3ccccc3)CC2)c1,3.1,-8.4,-22.0,18.8,0.3,-8.1
CC(C)(C)OC(=O)NCCCC[C@@H](C(=O)NCCCCCCCCCCC(=O)N1CCN(C(=O)OC(C)(C)C)CC1)n1cc(CCO)nn1,1.3,-5.6,-1.6,11.2,-4.2,-9.8
ClCCn1cnc2c(SCc3ccccc3)ncnc21,-0.4,-3.5,7.6,-5.7,-11.1,-0.1
CCOc1ccc(CCNC(=O)CN2C(=O)NC3(CCCCCC3)C2=O)cc1OCC,0.9,-0.8,-3.0,-15.6,13.9,-4.0
CCC(=O)N1CCN(c2ccc(NC(=O)c3cc4ccccc4o3)cc2Cl)CC1,10.0,1.6,22.6,-9.0,17.7*,-19.9
Cc1cccc(COC(=O)C(Cc2ccccc2)NC(N)=O)c1 (centres undefined),0.7,-0.8,-18.5,2.2,-10.9,7.2
CCOC(=O)C1=CCN(S(=O)(=O)c2ccc(C)cc2)C1c1cccc(Cl)c1 (centres undefined),-0.7,7.3,29.4*,-3.5,-0.2,6.0
COc1ccc(OC)c(/C=N/N=C2\SCC(=O)N2Cc2ccco2)c1,2.0,-4.8,-13.5,18.6,3.7,-3.3
O=C1CN(S(=O)(=O)c2ccc(F)cc2)c2ccccc2N1,0.2,1.0,27.6*,-9.4,-10.9,20.8
FC(F)Sc1ccc(NC(=S)N2CCN(c3ccccn3)CC2)cc1,13.5,-5.2,17.5,-16.4,22.3*,-18.2
Cc1ccccc1-c1nnc(NC(=O)CSc2nc3ccccc3s2)s1,0.2,-2.3,-0.5,8.7,-13.6,7.4
CCCCNc1c2c3c(cccc3n(C)c1=O)C(=O)c1ccccc1-2,122.6*,140.6*,69.2*,-3.7,74.7*,-23.2
C=CCn1c(C)c(C(C)=O)c(N2CCN(c3ccccc3)CC2)nc1=S,3.4,-1.1,-7.0,21.4,88.8*,-22.4
SMILES,CHO-K1 Ca ag,CHRM1 agonist,CHO-K1 Ca antag,CHO-K1 Ca PAM,CHRM1 antagonist,M1 PAM
O=C(COC(=O)c1cc(S(=O)(=O)N2CCCC2)ccc1O)Nc1ccc(SC(F)F)cc1,15.2*,5.3,11.7,13.8,9.5,-4.5
CCC(c1nnnn1Cc1ccc(OC)cc1)N1CCN(c2ccc(OC)cc2)CC1 (centres undefined),0.3,-1.8,25.4*,-14.7,-4.3,5.9
COc1ccc(Cl)cc1N1C(=O)/C(=C\c2sccc2C)N=C1SCC(=O)NC1CC1,0.8,-4.6,6.3,-3.8,0.3,-0.8
COc1ccc(/C=C/CN2CCC(Oc3ccc(C(=O)N4CCCCC4)cc3)CC2)cc1,3.1,-4.5,0.9,1.8,43.7*,-20.4
CCc1nc2c(OCc3ccc(F)c(F)c3)cccn2c1N(C)C(=O)c1ccc(C)cc1,0.5,-8.5,-3.1,4.3,-13.8,-5.9
COC(=O)c1ccc(COc2cccc(C)c2C)cc1,0.4,-5.2,-8.3,15.0,-7.2,7.8
Cc1cc(N2CCN(c3ccccc3)CC2)n2ncnc2n1,1.6,-1.5,-8.5,13.3,-5.8,8.7
CC(=O)Nc1ccc(-n2c(=O)c3ccccc3c3ccccc3c2=O)cc1,-0.2,-0.7,-14.3,-0.2,-5.8,5.2
CC(=O)Nc1cccc(-c2ccnc3c2CC(C(=O)Nc2ccc(C(C)C)cc2)O3)c1 (centres undefined),1.2,-0.7,-5.9,2.4,-10.7,2.2
O=C(c1cc2ccccc2o1)N1CCC(N2CCC(C(=O)N3CCCC3)CC2)CC1,-0.6,-13.7,24.1*,-15.9,8.7,-9.7
O=C(NCCc1ccccc1)C(=O)NCC1OCCN1S(=O)(=O)c1ccc2c(c1)OCCO2 (centres undefined),19.2*,-0.7,0.4,3.2,5.0,0.1
c1ccc(C[n+]2ccc3ccccc3c2)cc1,0.0,-7.3,16.8,-14.0,25.2,-12.5
CCOC(=O)N1CCN(C2CCCN(C(=O)c3ccccc3N(C)C)C2)CC1 (centres undefined),0.3,-2.3,-15.0,18.5,-7.8,12.4
O=C(COc1ccc2ccccc2c1)N1CCN(c2ccccc2O)CC1,0.5,-1.2,23.7*,-6.1,-9.3,-6.3
Cc1ccc(NC(=O)C2=CC(c3ccc(C)cc3)=NS(=O)(=O)N2C)cc1,11.7,3.7,16.2,-7.7,36.4*,-22.8
CCC(=O)Nc1cc(-c2cc3ccccc3oc2=O)ccc1OC,0.1,-4.0,-14.5,11.3,-8.1,8.0
CCCCN1C2=NCCCN2c2ccccc21,0.2,-8.0,1.7,-3.9,11.5,-6.4
O=C(Cn1ccccc1=S)c1ccc(Cl)c(Cl)c1,2.0,-6.3,-15.8,24.1,-6.3,7.8
CCCCC(Nc1ncnc2ccccc12)C(=O)O (centres undefined),0.2,-3.9,-9.0,11.1,-10.3,5.0
NNC(=O)CS(=O)(=O)CS(=O)(=O)CC(=O)NN,-0.6,-0.6,71.7*,-20.5,-1.8,2.1
